The panel holds about 83,000 compounds, 20% with a hit somewhere; the sample as a whole holds those more often.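 The test compound was applied at a single concentration to cells in 96-well plates for 48 hours, and percent growth was recorded.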 Unmarked numbers belong to inactive results. Activity calls are given as the source filed them. Rule for the calls: active = growth percent below 10; inactive = the rest.
Tests used:
Assay in all cases: NCI-60 one-dose screen, 48 h (100 = growth as untreated, 0 = no growth, -100 = all killed)
Details in all cases: 10 µM
NCI-H23 lung = system: NCI-H23 lung
NCI-H226 lung = system: NCI-H226 lung
HOP-62 NSCLC = system: HOP-62 NSCLC
NCI-H460 lung = system: NCI-H460 lung
HOP-92 NSCLC = system: HOP-92 NSCLC
NCI-H522 lung = system: NCI-H522 lung
A549/ATCC NSCLC = system: A549/ATCC NSCLC
786-0 renal = system: 786-0 renal
COLO 205 colon = system: COLO 205 colon
DU-145 prostate = system: DU-145 prostate
K-562 leukemia = system: K-562 leukemia
MALME-3M melanoma = system: MALME-3M melanoma
MDA-MB-231 breast = system: MDA-MB-231 breast
RXF 393 renal = system: RXF 393 renal
SF-268 CNS = system: SF-268 CNS
SF-295 CNS = system: SF-295 CNS
SF-539 CNS = system: SF-539 CNS
UACC-257 melanoma = system: UACC-257 melanoma
M14 melanoma = system: M14 melanoma

Row | Structure (SMILES) | growth (NCI-H23 lung) | growth (NCI-H226 lung) | growth (HOP-62 NSCLC) | growth (NCI-H460 lung) | growth (HOP-92 NSCLC) | growth (NCI-H522 lung) | growth (A549/ATCC NSCLC) | growth (786-0 renal) | growth (COLO 205 colon) | growth (DU-145 prostate) | growth (K-562 leukemia) | growth (MALME-3M melanoma) | growth (MDA-MB-231 breast) | growth (RXF 393 renal) | growth (SF-268 CNS) | growth (SF-295 CNS) | growth (SF-539 CNS) | growth (UACC-257 melanoma) | growth (M14 melanoma)
1 | O=C(Nc1nc(-c2ccccc2)nc2c1sc(=S)n2-c1ccccc1)C(F)(F)F | 89.9% | 90.3% | 101% | 99.3% | 81.4% | 86.6% | 74.9% | 98.9% | 115% | 99.6% | 79.4% | 124% | 89.7% | 98% | 98.4% | 88.4% | 96.5% | 82.9% | 101%
2 | O=C(Nc1ccc2c(O)cc(S(=O)(=O)O)cc2c1)c1ccc([N+](=O)[O-])cc1 | 100% | 96.2% | 83.3% | 107% | 89.8% | 84.7% | 79.3% | 98.6% | 91.8% | 99.7% | 99% | 99.8% | 105% | 105% | 93.9% | 98.2% | 97% | 74.6% | 94.6%
3 | CC(CN(C)C)Oc1ccccc1NC1=C(Cl)C(=O)C(Nc2ccccc2OC(C)CN(C)C)=C(Cl)C1=O (configuration not stated) | -70.7% (active) | -94.4% (active) | -97.6% (active) | -4.55% (active) | -60.7% (active) | -73.4% (active) | 1.98% (active) | -71.5% (active) | -67.3% (active) | -99.3% (active) | -11.2% (active) | -76.6% (active) | -77.5% (active) | -90.7% (active) | -81.8% (active) | 30.6% | -98% (active) | -91.8% (active) | -65% (active)
4 | COc1cc(/C=C/c2cc(/C=C/c3ccc(O)c(OC)c3)n(C(=O)Nc3ccccc3Cl)n2)ccc1O | -25.8% (active) | -3.72% (active) | 8.39% (active) | 7.39% (active) | -14.4% (active) | -18.7% (active) | 8.75% (active) | -14.8% (active) | -73.5% (active) | 1.28% (active) | 2.27% (active) | 8.27% (active) | 17.7% | -50.3% (active) | -6.38% (active) | 2.83% (active) | 4.06% (active) | 1.28% (active) | 0.265% (active)
5 | COc1ccc(-c2cc(-c3ccc(Cl)cc3)nc(SCCCCCCC(=O)NO)n2)cc1OC | 42.7% | 69.3% | 62.4% | 19.7% | 40.6% | 45.4% | 58.5% | 51.3% | 66.4% | 82.4% | 36.1% | 42.5% | 70.8% | 57.5% | 91.9% | 77.1% | 58.4% | 72.1% | 44.4%
6 | COc1ccc(-c2n[nH]nc2-c2cc(OC)c(OC)c(OC)c2)cc1 | 10.8% | 63.2% | 46.2% | 2.7% (active) | -1.89% (active) | -24.5% (active) | 20.4% | 16.9% | -18.5% (active) | -14.1% (active) | 8.16% (active) | 37.3% | 14.8% | 33.3% | 9.64% (active) | 13.7% | 10.3% | 69.1% | 12.2%
7 | Nc1ccn(Cc2nnc(CCC(=O)c3nc4ccccc4[nH]3)o2)c(=O)n1 | 74.5% | 73.7% | 82% | 34.6% | 66.1% | 84.2% | 63.8% | 97.2% | 103% | 98.4% | 79.8% | 90.9% | 87.3% | 98.5% | 95.8% | 79.8% | 86.8% | 101% | 89.8%
8 | COc1ccc(N=Nc2cc(OC)c(OC)c(OC)c2)cc1 | 77.3% | 92.4% | 66.9% | 87.5% | 79.4% | 57% | 73% | 98.2% | 87.2% | 97.3% | 69.4% | 77.9% | 89.4% | 86% | 91.3% | 83.6% | 82.6% | 84.9% | 74.3%
